Where “and” joins values, the source holds several entries; their conditions need not be identical. Identical values can stand only once.
Key:
[1] = target: T1, Tyrosine-protein kinase receptor TYRO3 (Homo sapiens) (UniProt Q06418); conditions: at 1 µM
T1 sequence (whole entry): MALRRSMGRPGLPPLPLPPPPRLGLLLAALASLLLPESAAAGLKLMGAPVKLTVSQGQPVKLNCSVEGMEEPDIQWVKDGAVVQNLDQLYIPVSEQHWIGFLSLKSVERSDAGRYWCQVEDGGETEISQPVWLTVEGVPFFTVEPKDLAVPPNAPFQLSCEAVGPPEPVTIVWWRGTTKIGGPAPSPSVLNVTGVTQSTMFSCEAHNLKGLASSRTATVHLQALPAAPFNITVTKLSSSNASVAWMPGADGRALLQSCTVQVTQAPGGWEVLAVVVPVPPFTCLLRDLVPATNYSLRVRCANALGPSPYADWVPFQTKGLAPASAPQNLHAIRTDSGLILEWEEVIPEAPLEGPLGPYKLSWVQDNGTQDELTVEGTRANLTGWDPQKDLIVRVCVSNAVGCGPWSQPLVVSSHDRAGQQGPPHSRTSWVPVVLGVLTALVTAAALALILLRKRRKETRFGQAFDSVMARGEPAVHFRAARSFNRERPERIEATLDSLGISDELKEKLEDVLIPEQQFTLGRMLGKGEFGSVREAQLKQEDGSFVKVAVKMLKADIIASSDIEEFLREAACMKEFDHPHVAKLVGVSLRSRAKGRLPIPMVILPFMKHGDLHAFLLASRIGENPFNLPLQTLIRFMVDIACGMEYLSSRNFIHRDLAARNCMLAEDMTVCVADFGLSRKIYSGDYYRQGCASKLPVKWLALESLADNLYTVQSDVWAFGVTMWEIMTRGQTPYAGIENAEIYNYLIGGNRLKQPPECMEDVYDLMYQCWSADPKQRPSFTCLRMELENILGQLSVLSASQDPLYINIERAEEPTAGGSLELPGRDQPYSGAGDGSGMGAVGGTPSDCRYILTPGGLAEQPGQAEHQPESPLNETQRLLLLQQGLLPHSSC

[2] = target: Tyrosine-protein kinase Yes (Homo sapiens) (UniProt P07947); conditions: at 0.1 µM
Tyrosine-protein kinase Yes (Homo sapiens), sequence (P07947 2-543 limits assumed): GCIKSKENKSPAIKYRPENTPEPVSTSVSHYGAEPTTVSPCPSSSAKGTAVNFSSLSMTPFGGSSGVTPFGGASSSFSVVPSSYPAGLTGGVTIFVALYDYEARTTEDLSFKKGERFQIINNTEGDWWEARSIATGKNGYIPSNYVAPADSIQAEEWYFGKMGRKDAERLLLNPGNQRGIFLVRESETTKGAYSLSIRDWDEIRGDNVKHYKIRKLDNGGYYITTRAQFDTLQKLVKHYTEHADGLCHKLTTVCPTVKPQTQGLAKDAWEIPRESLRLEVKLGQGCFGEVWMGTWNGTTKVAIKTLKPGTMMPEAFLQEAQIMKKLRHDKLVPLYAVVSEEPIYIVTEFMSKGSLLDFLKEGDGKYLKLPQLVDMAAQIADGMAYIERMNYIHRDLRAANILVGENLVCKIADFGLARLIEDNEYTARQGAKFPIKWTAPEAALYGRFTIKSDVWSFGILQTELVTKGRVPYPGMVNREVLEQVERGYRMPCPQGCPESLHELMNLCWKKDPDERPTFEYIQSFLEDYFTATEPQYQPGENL

[3] = target: Tyrosine-protein kinase Yes (Homo sapiens) (UniProt P07947); conditions: at 1 µM
[4] = target: T2, Tyrosine-protein kinase ZAP-70 (Homo sapiens) (UniProt P43403); conditions: at 0.1 µM
T2 sequence (whole entry): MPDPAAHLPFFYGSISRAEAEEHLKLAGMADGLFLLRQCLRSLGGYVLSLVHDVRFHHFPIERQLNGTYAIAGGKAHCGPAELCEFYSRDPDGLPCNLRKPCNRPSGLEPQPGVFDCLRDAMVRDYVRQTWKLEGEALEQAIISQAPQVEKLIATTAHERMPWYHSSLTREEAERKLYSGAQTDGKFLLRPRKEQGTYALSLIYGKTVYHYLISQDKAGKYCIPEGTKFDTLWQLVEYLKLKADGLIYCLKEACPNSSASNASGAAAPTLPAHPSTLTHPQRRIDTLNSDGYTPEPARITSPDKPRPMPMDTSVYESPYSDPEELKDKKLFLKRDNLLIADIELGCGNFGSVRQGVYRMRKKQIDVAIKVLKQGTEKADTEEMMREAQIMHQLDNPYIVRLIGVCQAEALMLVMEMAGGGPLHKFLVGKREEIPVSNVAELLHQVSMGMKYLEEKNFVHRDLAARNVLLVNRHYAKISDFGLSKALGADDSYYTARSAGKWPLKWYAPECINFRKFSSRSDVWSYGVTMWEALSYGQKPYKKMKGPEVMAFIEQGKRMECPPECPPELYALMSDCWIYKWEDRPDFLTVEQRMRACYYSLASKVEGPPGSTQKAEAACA

[5] = target: T2, Tyrosine-protein kinase ZAP-70 (Homo sapiens); conditions: at 1 µM
[6] = target: Serine/threonine-protein kinase B-raf (Homo sapiens) (UniProt P15056); conditions: at 0.1 µM
Serine/threonine-protein kinase B-raf (Homo sapiens), sequence (P15056 whole entry): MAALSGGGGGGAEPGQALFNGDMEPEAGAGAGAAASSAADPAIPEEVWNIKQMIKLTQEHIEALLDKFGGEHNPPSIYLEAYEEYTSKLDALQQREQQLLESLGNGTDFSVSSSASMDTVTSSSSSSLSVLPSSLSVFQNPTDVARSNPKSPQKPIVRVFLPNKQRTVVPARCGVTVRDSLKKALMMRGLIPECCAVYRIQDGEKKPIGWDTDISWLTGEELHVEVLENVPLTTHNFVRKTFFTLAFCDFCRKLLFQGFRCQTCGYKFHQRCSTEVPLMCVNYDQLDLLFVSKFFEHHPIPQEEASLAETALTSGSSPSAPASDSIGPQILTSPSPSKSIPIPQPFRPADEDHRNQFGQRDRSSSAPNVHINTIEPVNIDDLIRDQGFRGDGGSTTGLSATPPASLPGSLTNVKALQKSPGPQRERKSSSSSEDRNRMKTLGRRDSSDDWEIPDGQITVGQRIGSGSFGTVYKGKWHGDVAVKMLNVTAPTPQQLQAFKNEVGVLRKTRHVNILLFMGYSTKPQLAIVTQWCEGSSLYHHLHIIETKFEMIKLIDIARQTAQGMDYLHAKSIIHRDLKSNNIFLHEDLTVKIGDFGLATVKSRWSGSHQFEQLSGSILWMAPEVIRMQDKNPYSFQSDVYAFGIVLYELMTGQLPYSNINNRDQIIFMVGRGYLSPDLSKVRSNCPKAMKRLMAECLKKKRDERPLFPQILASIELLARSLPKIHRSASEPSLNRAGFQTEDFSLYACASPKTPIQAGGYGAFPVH

[7] = target: Serine/threonine-protein kinase B-raf (Homo sapiens) (UniProt P15056); conditions: at 1 µM
[8] = system: Serine/threonine-protein kinase B-raf (Homo sapiens), P15056 [V600E]; conditions: at 0.1 µM
Serine/threonine-protein kinase B-raf (Homo sapiens), P15056 [V600E], sequence (P15056 whole entry V600E): as the sequence (P15056 whole entry) above, with V600E counted along it

[9] = system: Serine/threonine-protein kinase B-raf (Homo sapiens), P15056 [V600E]; conditions: at 1 µM
[10] = target: RAF proto-oncogene serine/threonine-protein kinase (Homo sapiens) (UniProt P04049); conditions: at 0.1 µM;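 also: values are mean CRAF kinase inhibition from profiling of the GSK Published Kinase Inhibitor Set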
RAF proto-oncogene serine/threonine-protein kinase (Homo sapiens), sequence (P04049 whole entry): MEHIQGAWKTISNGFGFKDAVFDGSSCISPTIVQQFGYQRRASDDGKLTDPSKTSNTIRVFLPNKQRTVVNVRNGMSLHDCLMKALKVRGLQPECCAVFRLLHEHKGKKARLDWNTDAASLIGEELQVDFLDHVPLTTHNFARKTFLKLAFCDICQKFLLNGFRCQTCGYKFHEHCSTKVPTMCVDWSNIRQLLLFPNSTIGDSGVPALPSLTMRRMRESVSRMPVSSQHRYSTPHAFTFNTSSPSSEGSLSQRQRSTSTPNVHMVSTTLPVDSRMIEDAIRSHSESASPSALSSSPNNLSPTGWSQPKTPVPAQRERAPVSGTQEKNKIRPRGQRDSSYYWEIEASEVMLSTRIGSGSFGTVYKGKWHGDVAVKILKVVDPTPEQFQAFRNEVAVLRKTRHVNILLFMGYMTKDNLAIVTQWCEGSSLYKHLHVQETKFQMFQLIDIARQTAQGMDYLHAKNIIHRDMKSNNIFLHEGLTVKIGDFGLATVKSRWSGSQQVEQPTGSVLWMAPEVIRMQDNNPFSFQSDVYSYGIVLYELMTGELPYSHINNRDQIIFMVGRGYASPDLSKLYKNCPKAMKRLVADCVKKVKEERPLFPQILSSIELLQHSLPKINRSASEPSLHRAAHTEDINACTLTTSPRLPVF

Row | SMILES | inhibition [1] | inhibition [2] | inhibition [3] | inhibition [4] | inhibition [5] | inhibition [6] | inhibition [7] | inhibition [8] | inhibition [9] | inhibition [10]
1 | COc1cc2c(cc1Nc1nc(Nc3cccc(F)c3C(N)=O)c3cc[nH]c3n1)N(C(=O)CN1CCN(C(C)C)CC1)CC2 | 0.01% | 1.54% | 1.04% | 2.59% | 3.22% | 2.3% | 7.9% | 2.2% | 4.6% | 0.97%
2 | c1cnn2ncc(-c3ccnc(NCCCN4CCOCC4)n3)c2c1 | 2.64% | 2.68% | 0.1% | 2.13% | 2.9% | 5.35% | 7.07% | 5.41% | 5.03% | 2.81%
3 | CS(=O)(=O)CCNCc1ccoc1-c1ccc2ncnc(Nc3ccc(OCc4ccccc4)cc3)c2c1 | 3.68% | 4.12% | 21.9% | -0.82% | 2.26% | 1.03% | 1.49% | 1.75% | 1.31% | -1.29%
4 | O=C(O[C@H]1CN[C@H](C#Cc2cc3ncnc(Nc4ccc(OCc5cccc(F)c5)c(Cl)c4)c3s2)C1)N1CCOCC1 | 5.62% | 0.43% | 8.74% | 3.21% | 0.2% | 9.9% | 7.06% | 8.49% | 6.1% | 10.3%
5 | CC1=C(C(=O)Nc2ccc3[nH]ncc3c2)C(c2ccc(F)cc2)N=C(c2ccc(C(F)(F)F)nc2)N1 (stereo not given) | 3.3% | 1.26% | 4.23% | 2.61% | 1.68% | 1.92% | 5.6% | 1.17% | 6.02% | 1.11%
6 | Cc1nnc(-c2cccc(-c3ccc(C(=O)NCC4CC4)cc3)c2)o1 | 4.17% | 5.35% | 7.53% | 4.93% | 7.42% | 8.68% | 6.82% | 7.4% | 5.64% | -0.41%
7 | CCS(=O)(=O)c1ccc(OC)c(Nc2ncc(-c3cccc(C(C)=O)c3)o2)c1 | 24.1% | 18.6% | 65.9% | 2.04% | 1.3% | 3.62% | 6.17% | 3.41% | 5.84% | 5.57%
8 | Cc1ccc(-c2cc3c(NC(=O)C4CC4)ncnc3o2)cc1 | 47.8% | 6% | 23.7% | 1.07% | 3.18% | 4.57% | 4.6% | 4.47% | 4.89% | -0.84%
9 | CCN1CCC(C(=O)Nc2n[nH]c3nnc(-c4cccc(F)c4F)cc23)CC1 | 1.67% | 2.36% | -0.1% | -1.24% | 2.19% | -0.36% | 0.01% | 1.12% | 1.24% | -4.36%
10 | COc1ccc(Nc2ncc(-c3ccccc3)o2)cc1OC | 4.23% | 7% | 35.7% | 1.28% | 1.27% | -1.46% | 1.35% | 0.52% | 2.34% | -0.64%
11 | CS(=O)(=O)Nc1ccc(-c2ccc3c(NC(=O)C4CC4)n[nH]c3c2)cc1 | 13.6% | -0.59% | 4.94% | 1.11% | 3.42% | 4.42% | 6.73% | 4.74% | 6.11% | 4.35%
12 | CCOc1ccc2c(-c3ccnc(Nc4cc(OC)cc(C(F)(F)F)c4)n3)cnn2n1 | 4.4% | 2.04% | 6.75% | 0.43% | 3.29% | 0.89% | 1.03% | 0.43% | 1.03% | -4.87%
13 | O=C(Nc1n[nH]c2nnc(-c3cccnc3)cc12)C1CC1 | 1.65% | 1.69% | 7.01% | -1.5% | 2.36% | 0.25% | 2.61% | 1.02% | 3.66% | -2.58%
14 | CCn1c(-c2nonc2N)nc2cncc(C(=O)NCCNC)c21 | 5.41% | 2.4% | 5.52% | 0.59% | 1.01% | 7.93% | 7.26% | 4.48% | 4.42% | 2.61%
15 | NC(=O)c1ccc2c(-c3ccnc(NCCCO)n3)c(-c3ccc(F)cc3)nn2c1 | 3.98% | 2.77% | 10.9% | 1.7% | 1.63% | 10.9% | 22.2% | 9.67% | 19.7% | -3.29%
16 | COc1cccc(Nc2nccc(-c3cnn4ncccc34)n2)c1 | 21.2% | 3.57% | 20.5% | 2.31% | 11.7% | 5.24% | 31.6% | 4.52% | 30.7% | 2.53%

Row | SMILES | inhibition [1] | inhibition [2] | inhibition [3] | inhibition [4] | inhibition [5] | inhibition [6] | inhibition [7] | inhibition [8] | inhibition [9] | inhibition [10]
17 | CCS(=O)(=O)c1ccc(OC)c(Nc2ncc(-c3cccc(F)c3)o2)c1 | 26.2% | 75.9% | 96.3% | 1.94% | 5.25% | 7.42% | 10% | 4.95% | 4.95% | 1.22%
18 | COc1ccc(-c2nn3ncccc3c2-c2ccnc(Nc3ccc(F)c(F)c3)n2)cc1 | 6.24% | 39.5% | 85.2% | 2.54% | 1.2% | 5.72% | 5.29% | 4.54% | 3.83% | 0.22%
19 | COC(=O)Nc1nc2cc(Oc3ccc(NC(=O)Nc4ccccc4)cc3)ccc2[nH]1 | 4.81% | 0.64% | 4.69% | 0.7% | 1.28% | 4.74% | 4.26% | 5.49% | 5% | -5.27%
20 | NS(=O)(=O)c1ccc(N/N=C2\C(=O)Nc3cccc(CCc4ccncc4)c32)cc1 | 2.17% | 4.12% | 11.4% | -0.82% | 13.7% | 1.54% | 1.46% | 3.22% | 2.2% | -0.07%
21 | Cn1c(-c2nonc2N)nc2cnccc21 | 0.09% | 1.37% | 1.42% | 3.27% | 1.74% | 4.15% | 3.62% | 4.29% | 3.98% | 2.49%
22 | CN(c1ccc(NC(=O)NCCN2CCOCC2)cc1)c1ccnc(Nc2ccc(CS(C)(=O)=O)cc2)n1 | 6.95% | 1.4% | 8.5% | 0.58% | 2.72% | 4.55% | 7.4% | 3.94% | 7.38% | 6.1%
23 | CCCNc1cccc(-n2ncc3c(N/N=C/c4ccncc4)ncnc32)c1 | 42.8% | 43.1% | 82.8% | 2.44% | 3.95% | 0% | 1.5% | 0.21% | 2.86% | -0.1%
24 | OCCCNc1nccc(-c2c(-c3ccc(F)cc3)nn3cc(C(F)(F)F)ccc23)n1 | 1.03% | 1.78% | 1.85% | 2.54% | -1.3% | 3.71% | 11.6% | 2.84% | 9.93% | 0.53%
25 | CS(=O)(=O)CCNCc1ccc(-c2ccc3ncnc(Nc4ccc(OCc5cccc(C(F)(F)F)c5)cc4)c3c2)o1 | 0.73% | 0.5% | 5.33% | 3.18% | 0.41% | 6.08% | 8.69% | 4.37% | 5.8% | 1.96%
26 | Nc1nccc(-c2c(-c3ccc(F)cc3)ncn2C2CCNCC2)n1 | 1.14% and -0.71% | -1.29% and 0.36% | 11.9% and 16.2% | 1.4% and 0.85% | -2.69% and 1.59% | -2.89% and 1.95% | -0.2% and 7.76% | -4.19% and 1.23% | 0.9% and 7.41% | -3.57% and -1.58%
27 | COc1ccc2ncn(-c3cc(O[C@H](C)c4ccccc4C(F)(F)F)c(C(N)=O)s3)c2c1 | 2.75% | -2.36% | 1.07% | 2.16% | 2.62% | -0.46% | -2.23% | -1.03% | -0.82% | -0.27%
28 | Cc1c2ccc(N(C)c3ccnc(Nc4cccc(S(N)(=O)=O)c4)n3)cc2nn1C | 16.1% | 14.9% | 62.8% | 0.81% | 11.5% | 9.33% | 9.79% | 8.28% | 12.5% | -1.01%
29 | N#Cc1ccc2c(-c3ccnc(NC4CC4)n3)c(-c3ccc(F)cc3)nn2c1 | 0.69% | 2.22% | 3.79% | -2.8% | 1.15% | 2.6% | 5.81% | 2.7% | 4.72% | -0.7%
30 | CC1=C(C(=O)Nc2ccc3[nH]nc(C)c3c2)C(c2ccc(C(F)(F)F)cc2)CC(=O)N1 (stereo not given) | 2.61% | 2.7% | 11.8% | 0.65% | 2.13% | 6.25% | 38.8% | 5.77% | 37.9% | 3.79%
31 | CNC(=O)c1cncc(/C=C/c2ccccc2C)c1 | 3.96% | 4.29% | 9.93% | 1.58% | 2.36% | 6.43% | 7.91% | 6.48% | 6.88% | 5.82%

Source: ChEMBL document CHEMBL1961873, “Compounds: GSK PKIS; Assays: Nanosyn kinase panel” (2012)
